Laboratory results taken from PubChem BioAssay (NCATS).
Calls of active or inactive are those of the source. The call rests on the fitted dose curve.

Test: qHTS drug screen for cell cycle checkpoint inhibitors in PARPi-resistant BRCA-mutant ovarian cancer cell lines. (AID 1963452)
Conditions: PEO1/OlaR viability, CellTiter-Glo luminescence, 96 h, stronger effect = lower value
Excerpt: Women's Malignancies Branch, Center for Cancer Research (CCR),
National Cancer Institute (NCI), National Institutes of Health (NIH), Bethesda, MD
Poly (ADP-ribose) polymerase inhibitors (PARPis) have changed the treatment paradigm in breast cancer gene (BRCA) - mutant high-grade serous ovarian carcinoma (HGSC). However, most patients eventually develop resistance to PARPis, highlighting an unmet need for improved therapeutic strategies. Using high-throughput drug screens, we identified ataxia telangiectasia and rad3-related protein/checkpoint kinase 1 (CHK1) pathway inhibitors as cytotoxic and further validated the activity of the CHK1 inhibitor (CHK1i) prexasertib in PARPi-sensitive and -resistant BRCA-mutant HGSC cells and xenograft mouse models. CHK1i monotherapy induced DNA damage, apoptosis, and tumor size reduction. We then conducted a phase 2 study (NCT02203513) of prexasertib in patients with BRCA-mutant HGSC. The treatment was well tolerated but yielded an objective response rate of 6% (1 of 17; one partial response) in patients with previous PARPi treatment. […] BRCA reversion mutation in previously PARPi-treated BRCA-mutant patients was not associated with resistance to CHK1i.
Among others, 1082 oncology drugs, both approved and investigational, were prioritized based on their status in clinical trial development. […] Drugs with average Z-AUC values less than -1.0 in all three cell lines were classified as "hits" resulting in 151 oncology drug hits. The screen also confirmed cross-resistance between olaparib and other PARPis (rucaparib, niraparib, and talazoparib) in PARPi-resistant PEO1/OlaR and PEO4.
[1] G. L. Lin, K. M. Wilson, M. Ceribelli, B. Z. Stanton, P. J. Woo, S. Kreimer, E. Y. Qin, X. Zhang, J. Lennon, S. Nagaraja, P. J. Morris, M. Quezada, S. M. Gillespie, D. Y. Duveau, A. M. Michalowski, P. Shinn, R. Guha, M. Ferrer, C. Klumpp-Thomas, S. Michael, C. McKnight, P. Minhas, Z. Itkin, E. H. Raabe, L. Chen, R. Ghanem, A. C. Geraghty, L. Ni, K. I. Andreasson, N. A. Vitanza, K. E.Warren, C. J. Thomas, M. Monje, Therapeutic strategies for diffuse midline glioma from high-throughput combination drug screening. Sci. Transl. Med. 11, (2019).
[2] T. M. Yamamoto, A. McMellen, Z. L. Watson, J. Aguilera, R. Ferguson, E. Nurmemmedov, T. Thakar, G. L. Moldovan, H. Kim, D. M. Cittelly, A. M. Joglar, E. P. Brennecke, H. Wilson, K. Behbakht, M. J. Sikora, B. G. Bitler, Activation of Wnt signaling promotes olaparib resistant ovarian cancer. Mol. Carcinog. 58, 1770 - 1782 (2019).
PROTOCOL TABLE (as described by Inglese J, Shamu CE and Guy RK. 2007)
SEQUENCE No. (e.g., 1, 2, 3, etc.); […] (e.g., Cells, Incubation, Reagent, etc.); VALUE; DESCRIPTION.
1; Compounds; 20nL; 1536-well white tissue culture-treated plates.
2; Cells; 5 uL; PEO1, PEO4, and PEO1/OlaR cells at 600 cells per well.
3; Incubation; 96 hr; 37C, 95% humidity, 5% CO2.
4; Reagent; 3 uL; CellTiter-Glo (Promega).
5; Incubation; 15 min; room temperature.
6; Detection; Luminescence, PHERAstar (BMG Labtech) plate reader.
NOTES (numbers refer to Sequence numbers above)
1. MIPE 5.0 compounds were acoustically dispensed by Echo Acoustic Liquid Handler (Beckman Coulter Life Sciences). Each compound was plated at an 11-point concentration range with 1:3 dilution. Bortezomib, a proteasome inhibitor (final concentration, 20 uM), was used as a positive.
2. PEO1, PEO4, and PEO1/OlaR were trypsinized and dispensed in 5 uLof growth medium using a Multidrop Combi dispenser at a density of 600 cells per well to allow compounds to be present during the exponential growth phase.
3. Plates were incubated for 96 hours at standard incubator conditions and covered by a stainless steel gasketed lid to prevent evaporation.
4. Three microliters of CellTiter-Glo (Promega) were added to each well.
5. Plates were incubated at room temperature for 15 min with a stainless-steel lid in place.
6. Luminescence readings were taken using PHERAstar (BMG Labtech). […]

[1] = measured here: PEO1 parental Z-AUC

SMILES	Z-AUC	Z-AUC [1]	Z-AUC (measured here: PEO4 Z-AUC)
CCCCC(CC)COC(=O)C(C#N)=C(c1ccccc1)c1ccccc1 (configuration not stated)	0.188 (inactive)	-0.152	0.0622
Clc1ccc(C(Cn2ccnc2)OCc2ccsc2Cl)c(Cl)c1 (configuration not stated)	-0.189 (inactive)	-0.0624	0.0924
O=C1c2ccccc2-c2n[nH]c3cccc1c23	0.0207 (inactive)	-0.118	0.208
COc1cc2c(cc1OC)C1CC(=O)C(CC(C)C)CN1CC2 (configuration not stated)	0.0378 (inactive)	0.296	0.889
COc1ccccc1N1CCN(CCN(C(=O)C2CCCCC2)c2ccccn2)CC1	0.61 (inactive)	0.37	0.876
Cc1cccc(-c2[nH]ncc2-c2ccc3ncccc3n2)n1	-0.435 (inactive)	0.556	0.305
CC1=C(C)C(=O)C(C(CCCCCC(=O)O)c2ccccc2)=C(C)C1=O (configuration not stated)	0.121 (inactive)	0.192	0.237
O=C(O)CCNC(=O)c1ccc(N=Nc2ccc(O)c(C(=O)O)c2)cc1	-0.101 (inactive)	0.264	0.361
O=C(O)c1cccc(-c2noc(-c3ccccc3F)n2)c1	0.225 (inactive)	0.852	1.3
CC1(C)NC(=O)N(c2ccc([N+](=O)[O-])c(C(F)(F)F)c2)C1=O	1.11 (inactive)	0.722	0.784
CC(S)C(=O)NCC(=O)O (configuration not stated)	-0.465 (inactive)	0.365	0.0416
COc1c2occc2cc2ccc(=O)oc12	0.446 (inactive)	1.07	1.02
Cc1c(C(=O)NN2CCCCC2)nn(-c2ccc(Cl)cc2Cl)c1-c1ccc(Cl)cc1	-1.52 (inactive)	-0.747	-0.695
O=C1c2c(O)cc(O)cc2OC(c2ccc(O)c(O)c2)C1O (configuration not stated)	-0.835 (inactive)	-0.249	-0.326
